Experimental data published in PubChem BioAssay AID1159580 (chemical genetic matrix, 2015).
Screen size: about 5,500 compounds; about 2,000 (36%) were called active. About 18% were inconclusive and are not listed. Cut-off read from the data, not from the text of the source: active = normalized growth mostly below about 0.91 (no sharp cut-off); inconclusive = no clear call, values can overlap the other calls; inactive = mostly above about 0.92. This is one part of the list.

Assay: chemical genetic growth profiling, strain panel (AID 1159580);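 note: tested at 20 µM; growth read once vehicle control cultures reached saturation at 30 °C; 1 = growth at the plate median or of vehicle wells; lower values mean less growth of the strain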
Conditions: growth OD

Measured: normalized growth

COc1cc([C@@H]2c3cc4c(cc3C(O[C@@H]3O[C@@H]5CO[C@@H](c6cccs6)OC5[C@H](O)[C@H]3O)C3COC(=O)[C@@H]32)OCO4)cc(OC)c1O (stereo not given in full)
inactive: S. cerevisiae deletion strains, locus YJR066W, strain TOR1, active compounds read low 0.99 | S. cerevisiae deletion strains, locus YKL009W, strain mrt4, active compounds read low 1.03 | S. cerevisiae deletion strains, locus YKL068W, active compounds read low 1.01 | S. cerevisiae deletion strains, locus YKL085W, strain MDH1 (second series), active compounds read low 1 | S. cerevisiae deletion strains, locus YKL085W, strain MDH1, active compounds read low 1 | S. cerevisiae deletion strains, locus YKL160W, strain elf1, active compounds read low 1.05 | S. cerevisiae deletion strains, locus YKL190W, strain CNB1, active compounds read low 0.997 | S. cerevisiae deletion strains, locus YKR001C, strain vps1, active compounds read low 1.02 | S. cerevisiae deletion strains, locus YKR026C, strain gcn3, active compounds read low 0.986 | S. cerevisiae deletion strains, locus YKR091W, strain srl3, active compounds read low 0.998 | S. cerevisiae deletion strains, locus YLL001W, strain dnm1, active compounds read low 1.05 | S. cerevisiae deletion strains, locus YLL026W, active compounds read low 0.984 | S. cerevisiae deletion strains, locus YLL041C, strain sdh2, active compounds read low 0.967 | S. cerevisiae deletion strains, locus YLR027C, strain aat2, active compounds read low 0.985 | S. cerevisiae deletion strains, locus YLR039C, strain RIC1, active compounds read low 1.01 | S. cerevisiae deletion strains, locus YLR058C, strain SHM2, active compounds read low 1 | S. cerevisiae deletion strains, locus YLR102C, strain apc9, active compounds read low 1.02 | S. cerevisiae deletion strains, locus YLR113W, strain HOG1, active compounds read low 1.01 | S. cerevisiae deletion strains, locus YLR221C, strain rsa3, active compounds read low 1.03 | S. cerevisiae deletion strains, locus YLR258W, strain gsy2, active compounds read low 1 | S. cerevisiae deletion strains, locus YLR262C, strain YPT6 (second series), active compounds read low 1 | S. cerevisiae deletion strains, locus YLR262C, strain YPT6, active compounds read low 0.964 | S. cerevisiae deletion strains, locus YLR268W, strain sec22, active compounds read low 1.02 | S. cerevisiae deletion strains, locus YLR320W, strain mms22, active compounds read low 1.01 | S. cerevisiae deletion strains, locus YLR330W, strain CHS5, active compounds read low 0.999 | S. cerevisiae deletion strains, locus YLR342W, strain FKS1 (second series), active compounds read low 1.01 | S. cerevisiae deletion strains, locus YLR342W, strain FKS1, active compounds read low 0.99 | S. cerevisiae deletion strains, locus YLR357W, strain rsc2, active compounds read low 0.98 | S. cerevisiae deletion strains, locus YLR370C, strain arc18, active compounds read low 0.986 | S. cerevisiae deletion strains, locus YLR371W, strain rom2, active compounds read low 1.01 | S. cerevisiae deletion strains, locus YLR384C, strain iki3, active compounds read low 0.97 | S. cerevisiae deletion strains, locus YLR418C, strain cdc73, active compounds read low 1.02 | S. cerevisiae deletion strains, locus YML016C, strain PPZ1, active compounds read low 1 | S. cerevisiae deletion strains, locus YML032C, strain rad52, active compounds read low 0.917 | S. cerevisiae deletion strains, locus YML120C, strain ndi1, active compounds read low 1.02 | S. cerevisiae deletion strains, locus YML124C, strain tub3, active compounds read low 1.01 | S. cerevisiae deletion strains, locus YMR058W, strain fet3, active compounds read low 0.993 | S. cerevisiae deletion strains, locus YMR078C, strain ctf18, active compounds read low 1.01 | S. cerevisiae deletion strains, locus YMR125W, strain sto1, active compounds read low 1.01 | S. cerevisiae deletion strains, locus YMR129W, active compounds read low 0.983 | S. cerevisiae deletion strains, locus YMR205C, strain PFK2, active compounds read low 1.02 | S. cerevisiae deletion strains, locus YMR223W, strain ubp8, active compounds read low 1.02 | S. cerevisiae deletion strains, locus YMR231W, strain pep5, active compounds read low 0.978 | S. cerevisiae deletion strains, locus YMR263W, strain SAP30, active compounds read low 1 | S. cerevisiae deletion strains, locus YMR307W, strain GAS1, active compounds read low 0.933 | S. cerevisiae deletion strains, locus YNL067W, strain RPL9B, active compounds read low 0.998 | S. cerevisiae deletion strains, locus YNL071W, strain lat1, active compounds read low 0.976 | S. cerevisiae deletion strains, locus YNL128W, strain TEP1, active compounds read low 1.02 | S. cerevisiae deletion strains, locus YNL183C, strain NPR1, active compounds read low 0.987 | S. cerevisiae deletion strains, locus YNL209W, strain ssb2, active compounds read low 0.985 | S. cerevisiae deletion strains, locus YNL233W, strain BNI4, active compounds read low 1 | S. cerevisiae deletion strains, locus YNL248C, strain rpa49, active compounds read low 0.999 | S. cerevisiae deletion strains, locus YNL250W, strain rad50, active compounds read low 0.977 | S. cerevisiae deletion strains, locus YNL271C, strain bni1, active compounds read low 1.02 | S. cerevisiae deletion strains, locus YNL298W, strain CLA4, active compounds read low 1.04 | S. cerevisiae deletion strains, locus YNL307C, strain MCK1, active compounds read low 1.03 | S. cerevisiae deletion strains, locus YNL322C, strain KRE1 (second series), active compounds read low 0.994 | S. cerevisiae deletion strains, locus YNR049C, strain mso1, active compounds read low 0.978 | S. cerevisiae deletion strains, locus YNR052C, strain pop2, active compounds read low 1.03 | S. cerevisiae deletion strains, locus YOL006C, strain TOP1, active compounds read low 0.89 | S. cerevisiae deletion strains, locus YOL012C, strain htz1 0.835 | S. cerevisiae deletion strains, locus YOL147C, strain pex11, active compounds read low 1.01 | S. cerevisiae deletion strains, locus YOR001W, strain rrp6, active compounds read low 0.933 | S. cerevisiae deletion strains, locus YOR061W, strain CKA2, active compounds read low 1 | S. cerevisiae deletion strains, locus YOR069W, strain VPS5, active compounds read low 1 | S. cerevisiae deletion strains, locus YOR070C, strain gyp1, active compounds read low 0.991 | S. cerevisiae deletion strains, locus YOR080W, strain dia2, active compounds read low 0.971 | S. cerevisiae deletion strains, locus YOR083W, strain WHI5, active compounds read low 1.05 | S. cerevisiae deletion strains, locus YOR106W, strain vam3, active compounds read low 1.02 | S. cerevisiae deletion strains, locus YOR136W, strain idh2, active compounds read low 1.02 | S. cerevisiae deletion strains, locus YOR144C, strain elg1, active compounds read low 1.01 | S. cerevisiae deletion strains, locus YOR184W, strain ser1, active compounds read low 1.01 | S. cerevisiae deletion strains, locus YOR231W, strain MKK1, active compounds read low 1 | S. cerevisiae deletion strains, locus YOR265W, strain rbl2, active compounds read low 0.985 | S. cerevisiae deletion strains, locus YOR270C, strain vph1, active compounds read low 0.891 | S. cerevisiae deletion strains, locus YOR290C, strain snf2, active compounds read low 0.982 | S. cerevisiae deletion strains, locus YOR316C, strain cot1, active compounds read low 1.03 | S. cerevisiae deletion strains, locus YPL051W, strain arl3, active compounds read low 1.03 | S. cerevisiae deletion strains, locus YPL055C, strain LGE1, active compounds read low 0.996 | S. cerevisiae deletion strains, locus YPL078C, strain atp4, active compounds read low 1.03 | S. cerevisiae deletion strains, locus YPL106C, strain sse1, active compounds read low 1.01 | S. cerevisiae deletion strains, locus YPL240C, strain hsp82, active compounds read low 0.99 | S. cerevisiae deletion strains, locus YPL241C, strain CIN2, active compounds read low 1 | S. cerevisiae deletion strains, locus YPL256C, strain CLN2, active compounds read low 1.03 | S. cerevisiae deletion strains, locus YPR119W, strain clb2, active compounds read low 1.01 | S. cerevisiae deletion strains, locus YPR141C, strain kar3, active compounds read low 1.01 | S. cerevisiae deletion strains, locus YPR163C, strain tif3, active compounds read low 1.03 | S. cerevisiae deletion strains, locus YPR167C, strain met16, active compounds read low 1.02 | S. cerevisiae deletion strains, strain wtn01, active compounds read low 1.03 | S. cerevisiae strains, strain wild type, active compounds read low 1.01
